Assay results as given in the supplement of paper PMC3334620.
In all, about 33,000 sequences were measured (“E-score (-0.5 to 0.5)”: median about -0.017, highest 2% from about 0.3 on). This is one part of a sample in which the highest values are shown more often than they occur.

The sequences below were run against T1, Sut1 (UniProt P53032) (assay: PBM E-score (8-mer binding enrichment) (E-score (-0.5 to 0.5)); higher = stronger / more preferred TF binding). Conditions: protein concentration: 200 nM; construct: GST-full length.
T1 sequence: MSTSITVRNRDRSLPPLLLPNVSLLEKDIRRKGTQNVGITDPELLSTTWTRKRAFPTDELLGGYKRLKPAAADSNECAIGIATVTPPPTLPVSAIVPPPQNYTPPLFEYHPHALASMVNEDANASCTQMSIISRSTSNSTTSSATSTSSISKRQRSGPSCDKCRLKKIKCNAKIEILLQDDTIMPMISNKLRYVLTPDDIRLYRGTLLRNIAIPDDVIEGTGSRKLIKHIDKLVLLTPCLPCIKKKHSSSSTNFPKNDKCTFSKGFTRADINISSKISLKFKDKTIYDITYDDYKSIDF
Protocol: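 Universal 'all 10-mer' protein binding microarrays (Agilent AMADID 015681) probed with GST-tagged S. cerevisiae TFs (full-length or DBD) made by in vitro transcription/translation (PURExpress), about 100-200 nM. Bound TF was detected with fluorescent anti-GST. Each ungapped 8-mer (which stands for itself and its reverse complement) is scored by the PBM enrichment score (E-score), a modified Wilcoxon-Mann-Whitney statistic from -0.5 to +0.5, computed with the Universal PBM Analysis Suite. Scale: above 0.35 generally sequence-specific binding.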
CGATTCCA was tested, and the “PBM E-score” value was 0.0585.
In the case of CAGCCTGC, the “PBM E-score” value is reported as -0.224.
CGGCCACC was tested, and the “PBM E-score” value was -0.0332.
TAGTTATA was tested, and the “PBM E-score” value was 0.318.
CTTTCAAA was tested, and the “PBM E-score” value was 0.302.
In the case of AAGCTCCC, the “PBM E-score” value is reported as -0.156.
In the case of CGATACTA, the “PBM E-score” value is reported as 0.193.
GAGTTATA was tested, and the “PBM E-score” value was 0.2.
In the case of ACTCGGAA, the “PBM E-score” value is reported as 0.323.
With ATAAGTCG the “PBM E-score” value was 0.0862.
In the case of ATATGCAC, the “PBM E-score” value is reported as 0.133.
CCGACACC was tested, and the “PBM E-score” value was -0.0623.
In the case of GTAAAATA, the “PBM E-score” value is reported as 0.145.
For CGACTTAC, the “PBM E-score” value was -0.0195.
With TACCGGTA the “PBM E-score” value was 0.0972.
With TATTTCAA the “PBM E-score” value was 0.301.
With ATACAAAT the “PBM E-score” value was 0.312.
GCCGAGCC was tested, and the “PBM E-score” value was -0.0648.
For TGCTTCAA, the “PBM E-score” value was 0.0485.
For AACACCGG, the “PBM E-score” value was 0.301.
In the case of ATCCGGAT, the “PBM E-score” value is reported as 0.257.
With GATTCGCA the “PBM E-score” value was 0.113.
With CAAACTTA the “PBM E-score” value was 0.196.
With GTCCGGGA the “PBM E-score” value was 0.413.
In the case of ATTGCGAC, the “PBM E-score” value is reported as 0.0862.
CGAAAACC was tested, and the “PBM E-score” value was 0.0693.
With GGACTTTA the “PBM E-score” value was 0.347.
With ACCTCGGC the “PBM E-score” value was 0.0761.
With GAGGACTA the “PBM E-score” value was 0.0368.
ATTAATGA was tested, and the “PBM E-score” value was 0.267.
For CTCGGACA, the “PBM E-score” value was 0.354.
GCGGCCGA was tested, and the “PBM E-score” value was -0.139.
With CCGGGTTC the “PBM E-score” value was -0.0363.
With CGATGAGC the “PBM E-score” value was -0.0442.
GTCCGTCA was tested, and the “PBM E-score” value was 0.253.
With AATCGGGC the “PBM E-score” value was -0.0945.
CGACGGAA was tested, and the “PBM E-score” value was 0.116.
With CCCGGATC the “PBM E-score” value was 0.213.
AATCAGAT was tested, and the “PBM E-score” value was 0.0945.
With ACTCGGGC the “PBM E-score” value was -0.0385.
With CAACCCCC the “PBM E-score” value was -0.266.
GCCGGAGC was tested, and the “PBM E-score” value was 0.284.
For TATTCCCA, the “PBM E-score” value was 0.139.
With ATTCCGAC the “PBM E-score” value was 0.219.
For ACGGAGGA, the “PBM E-score” value was 0.0201.
With GCACCGGC the “PBM E-score” value was -0.0791.
With CAGGCTCA the “PBM E-score” value was -0.214.
For CAGTTTGG, the “PBM E-score” value was -0.198.
For GCATCAAA, the “PBM E-score” value was 0.14.
For CGGTTTTC, the “PBM E-score” value was 0.176.
In the case of AGTCTATG, the “PBM E-score” value is reported as -0.11.
In the case of ATTTATCC, the “PBM E-score” value is reported as 0.33.
AAGGTCTA was tested, and the “PBM E-score” value was -0.127.
CTCTCGAA was tested, and the “PBM E-score” value was -0.282.
In the case of AGTTAATA, the “PBM E-score” value is reported as 0.331.
With CTCGGATC the “PBM E-score” value was 0.204.
For AGAGCGCA, the “PBM E-score” value was -0.306.
For TATACGAA, the “PBM E-score” value was 0.194.
In the case of ACCGAAGA, the “PBM E-score” value is reported as 0.222.
In the case of ATCAGTTA, the “PBM E-score” value is reported as 0.204.
With TGGCAGAA the “PBM E-score” value was -0.0838.
In the case of TATCTCGA, the “PBM E-score” value is reported as 0.108.
For TAGTCCGA, the “PBM E-score” value was 0.48.
With ACCAACAG the “PBM E-score” value was -0.297.
CACCGGTA was tested, and the “PBM E-score” value was -0.12.
In the case of TCTCCGCA, the “PBM E-score” value is reported as 0.225.
With CCTACTCA the “PBM E-score” value was 0.021.
For ATTATTTA, the “PBM E-score” value was 0.347.
For CTAACGGC, the “PBM E-score” value was 0.0477.
For CTTCCATA, the “PBM E-score” value was 0.00613.
For ATAACGGC, the “PBM E-score” value was 0.00713.
In the case of ACCATAAC, the “PBM E-score” value is reported as 0.0292.
In the case of AGTCCATG, the “PBM E-score” value is reported as -0.00201.
With CCCCGGTA the “PBM E-score” value was 0.0227.
For AGGATACT, the “PBM E-score” value was -0.0531.
For ATAACGGA, the “PBM E-score” value was 0.341.
AAGCAGAG was tested, and the “PBM E-score” value was -0.037.
For ACGGAGGC, the “PBM E-score” value was -0.0143.
CTCCGGGC was tested, and the “PBM E-score” value was 0.391.
For GCAGCACC, the “PBM E-score” value was 0.0294.
With TAGAATAA the “PBM E-score” value was 0.207.
With ATACTATC the “PBM E-score” value was 0.202.
ACCGGAAT was tested, and the “PBM E-score” value was 0.204.
With GTCCTCAC the “PBM E-score” value was -0.0725.
In the case of CACTTTAA, the “PBM E-score” value is reported as 0.157.
In the case of CATCTGAG, the “PBM E-score” value is reported as -0.143.
With ATACGAGG the “PBM E-score” value was -0.165.
AGGTCCGA was tested, and the “PBM E-score” value was 0.457.
With AGGTCTAT the “PBM E-score” value was -0.0267.
ACTGGACT was tested, and the “PBM E-score” value was -0.107.
For CGTTCGTA, the “PBM E-score” value was 0.15.
With AAGCTCTC the “PBM E-score” value was -0.127.
With GAATTTTA the “PBM E-score” value was 0.251.
For CGCCCGGA, the “PBM E-score” value was 0.361.
With AAAGTATA the “PBM E-score” value was 0.214.
With TTACGTAA the “PBM E-score” value was -0.0108.
In the case of CTACTATC, the “PBM E-score” value is reported as 0.312.
GGGACTAC was tested, and the “PBM E-score” value was -0.162.
For ATCCGTCC, the “PBM E-score” value was -0.0115.
For GCGGACAA, the “PBM E-score” value was 0.23.
For GAACGGAA, the “PBM E-score” value was 0.166.
CGCTCGGA was tested, and the “PBM E-score” value was 0.29.
For AGACCAAG, the “PBM E-score” value was 0.186.
With CACCGATA the “PBM E-score” value was 0.04.
For CCCTGGGC, the “PBM E-score” value was -0.324.
With ATCAATTC the “PBM E-score” value was 0.135.
CAATATAA was tested, and the “PBM E-score” value was 0.308.
In the case of GAATTGGA, the “PBM E-score” value is reported as 0.0498.
ACTATATC was tested, and the “PBM E-score” value was 0.209.
In the case of ACTTATAG, the “PBM E-score” value is reported as 0.0142.
For AATCGGAT, the “PBM E-score” value was 0.183.
For GTATAAGA, the “PBM E-score” value was 0.103.
With CACATCGA the “PBM E-score” value was -0.0466.
With ACCGTTAG the “PBM E-score” value was 0.00367.
For AGCCCGGC, the “PBM E-score” value was 0.00111.
In the case of AAATATTC, the “PBM E-score” value is reported as 0.207.
AATTTAAG was tested, and the “PBM E-score” value was 0.218.
With AAATATCA the “PBM E-score” value was 0.161.
In the case of CAGTTGCA, the “PBM E-score” value is reported as -0.0927.
With TTCGCAAA the “PBM E-score” value was 0.303.
With CTTATAAA the “PBM E-score” value was 0.181.
For CCTGTCAA, the “PBM E-score” value was -0.085.
In the case of AAATTAAC, the “PBM E-score” value is reported as 0.236.
GATAAAAA was tested, and the “PBM E-score” value was 0.263.
With CACCGAAG the “PBM E-score” value was 0.157.
In the case of CTTCGCTA, the “PBM E-score” value is reported as -0.0699.
ACCGGTCT was tested, and the “PBM E-score” value was -0.115.
CAATTCCG was tested, and the “PBM E-score” value was 0.305.
For TATACGGA, the “PBM E-score” value was 0.312.
CTAACTAC was tested, and the “PBM E-score” value was 0.00799.
With GCTCCCTA the “PBM E-score” value was -0.123.
With GTTCCGGA the “PBM E-score” value was 0.342.
ATCCGAAC was tested, and the “PBM E-score” value was 0.213.
For CATGCGTA, the “PBM E-score” value was -0.0829.
For ACAAGTCG, the “PBM E-score” value was -0.264.
With CTACACCC the “PBM E-score” value was -0.286.
With AATGGATC the “PBM E-score” value was 0.0349.
In the case of GCTAGGGA, the “PBM E-score” value is reported as -0.308.
With TATAATAA the “PBM E-score” value was 0.298.
With GTGGCAGA the “PBM E-score” value was -0.253.
In the case of ACGTACTA, the “PBM E-score” value is reported as -0.0235.
For AGGGCAGA, the “PBM E-score” value was -0.348.
ATTATATA was tested, and the “PBM E-score” value was 0.337.
In the case of CGGACTAC, the “PBM E-score” value is reported as 0.464.
For TAATATTA, the “PBM E-score” value was 0.313.
ATGAGTCG was tested, and the “PBM E-score” value was -0.157.
With ACCAGCTG the “PBM E-score” value was -0.203.
In the case of GTCGTTGA, the “PBM E-score” value is reported as -0.0946.
In the case of AGTGTAGC, the “PBM E-score” value is reported as -0.123.
In the case of AGGTCCAG, the “PBM E-score” value is reported as -0.0827.
In the case of ACGGAAAA, the “PBM E-score” value is reported as 0.243.
For CGAGCGTC, the “PBM E-score” value was -0.241.
In the case of TTGATAAA, the “PBM E-score” value is reported as 0.328.
For AACAATAT, the “PBM E-score” value was 0.331.
In the case of ACGGAATC, the “PBM E-score” value is reported as 0.252.
For GGGAGTAC, the “PBM E-score” value was -0.064.
For CAGTGGTC, the “PBM E-score” value was -0.165.
For GAGACCCC, the “PBM E-score” value was -0.146.
With TGGACTAA the “PBM E-score” value was -0.104.
For ACGGAGCT, the “PBM E-score” value was 0.386.
In the case of TGGGTTAA, the “PBM E-score” value is reported as -0.0031.
For AAGATAGG, the “PBM E-score” value was 0.013.
For ACTACTCC, the “PBM E-score” value was 0.226.
For CGCCGATC, the “PBM E-score” value was 0.137.
CTTCGGAA was tested, and the “PBM E-score” value was 0.335.
ATTCCGAA was tested, and the “PBM E-score” value was 0.378.
In the case of GACTCCTA, the “PBM E-score” value is reported as 0.0134.
CACTCCGC was tested, and the “PBM E-score” value was 0.367.
In the case of AACTCCCC, the “PBM E-score” value is reported as -0.0339.
With CGTGAAGA the “PBM E-score” value was -0.026.
CCCAAAGC was tested, and the “PBM E-score” value was -0.0681.
ACAAGCAG was tested, and the “PBM E-score” value was 0.0716.
